In PubChem BioAssay AID2778 (National Center for Advancing Translational Sciences (NCATS), 2010) one finds Potency data, which are given here for 16 compounds.

Molecules are shown by their SMILES. Inconclusive results are not listed. Where a call stands in place of a potency, no number is given. Calls of active or inactive are those of the source. The call rests on the fitted dose curve; in most records, active means well fitted inhibition curve with a large enough effect; inconclusive means small, poorly fitted or top-dose-only effect, or effect the other way; inactive means flat fitted curve, though single readings scatter.
Potency means the concentration at half of the fitted maximal effect.

Chain of Menin (Homo sapiens) (O00255 whole entry, looked up): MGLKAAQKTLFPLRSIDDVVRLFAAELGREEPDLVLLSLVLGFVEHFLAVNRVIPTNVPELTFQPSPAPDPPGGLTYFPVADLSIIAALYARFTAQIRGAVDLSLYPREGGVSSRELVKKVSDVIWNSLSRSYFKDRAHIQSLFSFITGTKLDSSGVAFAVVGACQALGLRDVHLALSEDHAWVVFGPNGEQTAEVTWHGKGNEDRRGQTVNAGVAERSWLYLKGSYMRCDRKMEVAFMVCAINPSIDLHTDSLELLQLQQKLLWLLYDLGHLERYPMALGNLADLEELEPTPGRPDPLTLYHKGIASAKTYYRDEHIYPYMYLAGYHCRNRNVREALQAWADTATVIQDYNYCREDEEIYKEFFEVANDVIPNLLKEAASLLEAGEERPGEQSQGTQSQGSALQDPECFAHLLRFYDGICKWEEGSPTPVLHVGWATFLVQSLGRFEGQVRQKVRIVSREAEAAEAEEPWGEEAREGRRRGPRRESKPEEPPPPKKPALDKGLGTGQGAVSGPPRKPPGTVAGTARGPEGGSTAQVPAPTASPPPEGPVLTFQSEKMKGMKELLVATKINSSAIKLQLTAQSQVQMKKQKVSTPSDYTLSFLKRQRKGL

The assay addresses Menin (Homo sapiens) (UniProt O00255). As to the kind of experiment: Confirmation of Inhibitors Targeting the Menin-MLL Interaction in MLL Related Leukemias: Confirmation in an HTRF (commercial TR-FRET) Assay using His-tagged menin and biotin-labeled MLL peptide. The conditions noted are these: His-menin / biotin-MLL peptide binding; series mostly up to 126 µM. The source says:
qHTS Assay for Inhibitors Targeting the Menin-MLL Interaction in MLL Related Leukemias
NIH Chemical Genomics Center [NCGC]
NIH Molecular Libraries Probe Centers Network [MLPCN]
Assay Submitter (PI): Jolanta Grembecka, Tomasz Cierpicki, University of Virginia
Translocations of the MLL (Mixed Lineage Leukemia) gene are frequently found in human leukemias affecting both children and adults. Fusion of MLL to one of more than 60 genes results in generation of oncogenic proteins upregulating Hox genes, which are vital to blood cell development. Patients harboring fusion of the MLL gene suffer from aggressive leukemias and respond poorly to available therapies. All of the oncogenic fusion proteins have a preserved N-terminal fragment of MLL that has been identified to interact with menin. It has been recently discovered that association with menin is critical to the leukemogenic activity of the MLL fusion oncoproteins. Selective targeting of the menin-MLL interaction could provide an attractive therapeutic approach to develop novel drugs for MLL-related leukemias. Small molecules blocking the menin-MLL interaction should reverse the oncogenic potential of MLL fusion proteins.
We have developed and optimized a fluorescence polarization-based assay for the identification of Menin-MLL inhibitors. The assay was run employing two different MLL-derived peptides. The present assay uses a 12 amino acid peptide labeled with fluorescein at its N-terminus. This peptide consists of the menin high affinity binding motif from MLL and is potently bound by menin. Another peptide with a mutated sequence, labeled with Texas Red, was used in parallel as a less stringent screen for inhibitors.
The present assay uses an alternate technology to confirm hits from the primary screen - homogeneous time resolved fluorescence (HTRF).
The Menin protein, the MLL-wild type (w.t.) derived peptide (N-terminal 12 amino acids), the MLL-derived peptide labeled with Texas Red and the MLL-w.t. peptide labeled with Fluorescein were kindly supplied by laboratory of Dr. Jolanta Grembecka, University of Virginia. All protein and peptide solutions were stored in single use aliquots at -80C. The Eu3+ Cyrptate-conjugated mouse monoclonal antibody anti-6 Histidine (Eu3+-AB) and the Streptavidin-XL665 conjugate (XL665) were purchased from Cisbio International (Bedford, MA). All antibody and XL665 conjugate solution stocks were stored in single use aliquots at -20C. The Buffer components for all assays were purchased from Sigma-Aldrich (St. Louis, MO) and Invitrogen (Carlsbad, CA).
1. HTRF reaction buffer: 50 mM Tris-HCl pH 7.5, 50 mM NaCl, 1mM DTT.
Before use, 0.05% BSA is added.
2. His6-Menin protein, MLL-w.t. labeled with biotin.
Stored in singe use aliquots at -80C.
3. MLL-w.t. unlabeled peptide as positive control: 10 uM final in HTRF buffer.
1. Prepare His6-Menin at 200 nM, MLL-w.t.-biotin at 80 nM in HTRF buffer.
2. Prepare His6-Menin at 200 nM, MLL-w.t.-biotin at 80 nM and 10 uM MLL-w.t. unlabeled mixture in HTRF buffer.
3. Dispense 10 ul per well of reagent in step 1 in columns 2, 4-24 in a black 384 well plate, dispense 10 ul per well of reagents from steps 2 in column 1. Incubate plate at ambient for 15 minutes.
4. Transfer 1 uL per well of compound to plate and incubate at ambient for 1 hr.
5. Dispense 10uL of the donor (6His-Cryptate, 3.5 nM final conc.) and acceptor (SA_XL, 10nM final conc.) complex in the HTRF buffer with 0.01% BSA. Incubate for 1h.
In the case of `c1cc2cc(c1)C[n+]1ccc(c3ccccc31)NCc1ccc(cc1)CNc1cc[n+](c3ccccc13)C2`, the Potency is 282 µM (active). For `COc1cc(/C=N/n2cnnc2)ccc1OC(=O)N(C)C` the value was “inactive”; for `COc1cc(-c2ccc(-[n+]3nc(-c4ccccc4)nn3-c3ccc([N+](=O)[O-])cc3)c(OC)c2)ccc1-[n+]1nc(-c2ccccc2)nn1-c1ccc([N+](=O)[O-])cc1`, 56.2 µM (active).

`COc1ccc(C(O)P(=O)(Oc2ccccc2)Oc2ccccc2)cc1` (stereo unspecified): the Potency result was “inactive”. As for `CC[C@]12C=CCN3CC[C@@]4(c5ccc(OC)cc5N(C)[C@H]4[C@@](O)(C(=O)OC)[C@@H]1OC(C)=O)C32` (stereo partly specified), the Potency entry is “inactive”. In the case of `CCCCn1c(=O)c(C(=O)Nc2ccsc2C(=O)OC)c(O)c2ccccc21` it was “inactive”. In the case of `C[C@@H]1CC[C@@]2(NC1)O[C@H]1C[C@H]3[C@@H]4CC=C5C[C@@H](O)CC[C@]5(C)[C@H]4CC[C@]3(C)[C@H]1[C@@H]2C` it was “inactive”.

For `O=C(O)CN1C(=O)CN=C(c2ccccn2)c2cc(Cl)ccc21`, the Potency result is “inactive”. In the case of `OC12C3C4CC5C6C4C1C6C(C53)N2CCc1cccc(F)c1` (stereo unspecified) it was “inactive”. In the case of `O=c1oc2ccccc2c(O)c1C(c1ccccn1)c1c(O)c2ccccc2oc1=O` it was “inactive”; in that of `O=C(Nc1ccc2ccccc2c1)c1nn(C23CC4CC(CC(C4)C2)C3)cc1Br`, “inactive”; in that of `O=C1NC(=O)C(=Cc2ccc3ccccc3c2)C(=O)N1`, “inactive”. As to `CCOC(=O)Cc1csc(NC(=O)c2c(O)c3ccccc3n(CCC(C)C)c2=O)n1`, the Potency entry is “inactive”.

With `C[N+](C)(C)CC#CCN1CCCC1=O`, the Potency result was “inactive”.

Consider `Cc1cc(C(=O)NP(=O)(N2CCOCC2)N2CCOCC2)c(C)n1C1CC1`, for which the Potency entry was “inactive”.

Take `CCOP(=O)(OCC)C(NC(=O)c1ccccc1C)C(Cl)(Cl)Cl` (stereo unspecified): the Potency entry was “inactive”.
